Structures can show the parent of a compound that is named as a salt.
Legend:
Assay in all cases: Euclidean distance of Cell Painting phenotypic profile (signed KS, 77 features) to DMSO centroid (dimensionless distance); 5 or 10 uM (library dependent); higher = stronger phenotypic change vs DMSO (phenoactivity)
Details in all cases: 48 h
786-O = test system: 786-O
In short: (§1)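 At 10 or 5 uM, as set by the library, and 0.1% DMSO final, compounds were applied for 48 h to five cancer lines and one healthy fibroblast line. Stained cells were imaged confocally at 20X in 9 fields per well, and Harmony extracted 77 features scored as signed Kolmogorov-Smirnov statistics against vehicle wells on the same plate. Profiles underwent plate-position correction, correlation weighting and replicate averaging at the top dose. Phenoactivity is the Euclidean distance from each such profile to the median vehicle profile.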

A549 = test system: A549
In short: as §1

DU145 = test system: DU145
In short: as §1

FB = test system: FB
In short: as §1

HEPG2 = test system: HEPG2
In short: as §1

OVCAR4 = test system: OVCAR4
In short: as §1

Compound	Euclidean distance (786-O)	Euclidean distance (A549)	Euclidean distance (DU145)	Euclidean distance (FB)	Euclidean distance (HEPG2)	Euclidean distance (OVCAR4)
CS(=O)(=O)n1cc2c(n1)CN([C@H]1CO[C@H](c3cc(F)ccc3F)[C@@H](N)C1)C2 [Omarigliptin (MK-3102)]	1.02	2.02	1.89	1.7	2.25	2.16
O=C(c1ccc(OCCCc2c[nH]cn2)cc1)C1CC1 [Ciproxifan]	1.15	1.15	1.03	0.829	0.908	1.15
CN[C@@H](C)C(=O)N[C@H]1CN(C(=O)CC(C)C)CC[C@H]2CC[C@@H](C(=O)NC(c3ccccc3)c3ccccc3)N2C1=O	1.44	1.35	0.871	0.766	0.91	1.24
CCCOc1ccc(C(=O)OCCN(CC)CC)cc1N [Proparacaine HCl]	1.06	1.11	1.7	1.27	0.765	1.27
COC(=O)CCC(=O)CN [Methyl Aminolevulinate Hydrochloride]	1.52	0.774	0.717	0.88	0.566	1.34
Clc1ccccc1CN1CCc2sccc2C1 [Ticlopidine HCl]	1.29	1.12	1.3	1.59	0.746	1.56
CN(C)C(=O)N[C@H]1CC[C@H](CCN2CCN(c3cccc(Cl)c3Cl)CC2)CC1 [Cariprazine HCl]	1.25	1.41	1.47	1.58	1.63	0.982
CC(=O)N1C[C@H](O)C[C@H]1C(=O)O [Oxaceprol]	0.691	0.845	0.785	0.895	0.812	1.28
O=C(/C=C/c1ccc(O)c(O)c1)OCCc1ccccc1 [Caffeic Acid Phenethyl Ester]	1.43	2.31	1.1	1.78	1.71	1.18
CC(C)NC[C@H](O)COc1ccc(CCOCC2CC2)cc1 [Levobetaxolol HCl]	1.03	0.954	0.622	0.99	0.412	0.877
O=C(O)c1cc(-c2ccc(F)cc2F)ccc1O [Diflunisal]	1.47	0.745	1.05	1.06	0.706	1.71
C=CC(=O)Nc1cc(Nc2nccc(-n3cc(CN(C)C)c(-c4ccccc4)n3)n2)c(OC)cc1N1CCOCC1	0.904	1.76	1.79	1.2	1.27	2.16
CCCOc1ccc(S(=O)(=O)NCCC2CCCN2C)cc1-c1nc2c(CCC)nn(C)c2c(=O)[nH]1 (stereo not drawn) [Udenafil]	1.13	1.12	1.49	1.77	1.61	1.41
CCCCCCCCN=C(N)NC(N)=NCc1ccc(Cl)c(Cl)c1 [Olanexidine Hydrochloride semihydrate]	5.91	4.86	6.25	6.15	3.98	5.78
CCNC(=O)c1noc(-c2cc(C(C)C)c(O)cc2O)c1-c1ccc(CN2CCOCC2)cc1	2.96	2.83	3.5	2.77	3.91	2.67
Cc1c(S(=O)(=O)O)oc2c1C(=O)C(=O)c1c-2ccc2c1CCCC2(C)C [Tanshinone IIA sulfonate (sodium)]	0.814	0.633	1.71	1.05	0.728	1.24
CCC(=O)O[C@H]1[C@H](O[C@@H]2[C@@H](C)[C@H](O[C@H]3C[C@@](C)(OC)[C@@H](O)[C@H](C)O3)[C@@H](C)C(=O)O[C@H](CC)[C@@](C)(O)[C@H](O)[C@@H](C)C(=O)[C@H](C)C[C@@]2(C)O)O[C@H](C)C[C@@H]1N(C)C [Erythromycin estolate]	0.939	1.04	1.77	1.82	0.988	1.19
C=CC(=O)N1C[C@H](Nc2ncnc3[nH]ccc23)CC[C@@H]1C	1.27	0.386	1.09	0.936	0.582	0.786
COc1ccc(-c2cc(=O)c3c(O)cc(O)cc3o2)cc1O [Diosmetin]	2.12	1.03	0.892	1.37	1.25	1.26

Compound	Euclidean distance (786-O)	Euclidean distance (A549)	Euclidean distance (DU145)	Euclidean distance (FB)	Euclidean distance (HEPG2)	Euclidean distance (OVCAR4)
CC[C@@]1(O)C(=O)OCc2c1cc1n(c2=O)Cc2cc3cc(O)ccc3nc2-1 [Hydroxy Camptothecine]	3.83	4.01	3.99	3.74	3.55	2.89
CN(C)C1CCN(C(=O)c2ccc(NC(=O)Nc3ccc(-c4nc(N5CCOCC5)nc(N5CCOCC5)n4)cc3)cc2)CC1	3.29	3.49	1.98	4.95	2.04	3.62
CCC(C)n1ncn(-c2ccc(N3CCN(c4ccc(OCC5COC(Cn6cncn6)(c6ccc(Cl)cc6Cl)O5)cc4)CC3)cc2)c1=O (stereo not drawn) [Itraconazole]	4.09	2.48	1.52	1.53	1.02	1
C[C@H]1[C@H](C)CC[C@]2(C(=O)O[C@@H]3O[C@H](CO[C@@H]4O[C@H](CO)[C@@H](O[C@@H]5O[C@@H](C)[C@H](O)[C@@H](O)[C@H]5O)[C@H](O)[C@H]4O)[C@@H](O)[C@H](O)[C@H]3O)CC[C@]3(C)C(=CC[C@@H]4[C@@]5(C)C[C@@H](O)[C@H](O)[C@@](C)(CO)[C@@H]5[C@H](O)C[C@]43C)[C@H]12 [Madecassoside]	0.76	0.636	0.932	1.03	0.483	1.28
CC(=O)Nc1ncc([N+](=O)[O-])s1 [Nithiamide]	0.999	0.607	0.822	0.606	2.08	0.885
CCOc1ccc(NC(C)=O)cc1 [Phenacetin]	1.38	0.916	1.56	0.94	0.469	1.83
CN(C)c1cc(CNCC(C)(C)C)c(O)c2c1C[C@H]1C[C@H]3[C@H](N(C)C)C(O)=C(C(N)=O)C(=O)[C@@]3(O)C(O)=C1C2=O [Omadacycline tosylate]	1.25	0.879	1.21	1.14	0.757	1.46
c1ccc(CN(CC2=NCCN2)c2ccccc2)cc1 [Antazoline HCl]	1.19	0.647	0.893	1.02	0.685	1.02
C[C@H](NC(=O)Cc1cc(F)cc(F)c1)C(=O)N[C@@H]1C(=O)N(C)c2ccccc2-c2ccccc21	0.725	1.36	1.17	1.09	0.895	0.686
CCN1CCN(c2cc3c(cc2F)c(=O)c(C(=O)O)cn3C2CC2)CC1 [Enrofloxacin]	0.875	1.1	0.711	0.933	0.992	1.67
c1ccc([C@H]2CN3CCSC3=N2)cc1 [Levamisole hydrochloride]	0.976	0.704	1.37	0.953	0.417	1.23
CN1C(C(=O)Nc2ccccn2)=C(O)c2sc(Cl)cc2S1(=O)=O [Lornoxicam]	0.853	0.623	0.95	0.965	1	0.799
C[C@@H]1CCO[C@H]2Cn3cc(C(=O)NCc4ccc(F)cc4F)c(=O)c(O)c3C(=O)N12 [Dolutegravir Sodium]	0.603	0.757	0.904	0.594	0.621	0.881
COc1ccc(-c2oc3c(CC=C(C)C)c(O[C@@H]4O[C@H](CO)[C@@H](O)[C@H](O)[C@H]4O)cc(O)c3c(=O)c2O[C@@H]2O[C@@H](C)[C@H](O)[C@@H](O)[C@H]2O)cc1 [Icariin]	0.632	0.62	0.973	0.818	0.96	0.993
CC/C=C\C/C=C\C/C=C\C/C=C\C/C=C\C/C=C\CCC(=O)O [Docosahexaenoic Acid]	1.08	0.581	0.837	1.06	0.766	1.1
Cc1nc(C(=O)NCC(=O)O)c(O)c2ccc(Oc3ccccc3)cc12	1.71	1.55	1.53	2.88	1.32	1.92
CC(C)(C#N)c1cc(Cn2cncn2)cc(C(C)(C)C#N)c1 [Anastrozole]	1.11	0.727	0.702	0.902	0.572	1.41
C[C@@H]1[C@H](O)[C@@H](C)/C=C/C=C/C=C/C=C/C=C/C=C/C=C/[C@H](O[C@@H]2O[C@H](C)[C@@H](O)[C@H](N)[C@@H]2O)C[C@@H]2O[C@](O)(C[C@@H](O)C[C@@H](O)[C@H](O)CC[C@@H](O)C[C@@H](O)CC(=O)O[C@H]1C)C[C@H](O)[C@H]2C(=O)O [Amphotericin B]	1.91	1.67	1.91	3.03	1.43	1.93
Cc1cc(NS(=O)(=O)c2ccc(N)cc2)no1 [Sulfamethoxazole]	1.58	0.797	0.847	1.02	0.562	0.86

— the supplement of paper PMC10127200
